Screens: PubChem BioAssay, several laboratories
Compounds with a hit are over-represented: about 4.3% of the library has one in this group of screens.
NR3A LBD binder – binders of NR3A ligand-binding domain, primary screen, biophysical, differential scanning fluorimetry, uHTS. Tm shift relative to glycine control, % at 25 µM. AID 1259313, 2017. NR3A LBD differential scanning fluorimetry, Tm shift; 0% = protein alone, 100% = glycine-bound protein. 340,000 tested, 2.5% active;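 active = melting temperature shift of at least 10% of the positive control shift, at one fixed dose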
sPLA2-III inh – human group III sPLA2 inhibitors, primary screen, biochemical, QFRET, BODIPY PC-A2 liposome substrate; Group 3 secretory phospholipase A2 (Homo sapiens), Q9NZ20; QFRET BODIPY PC-A2 liposome hydrolysis, fluorescence; inhibition, % at 12.2 µM; 370,000 tested, 0.56% active; AID 743126, 2013;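 active = inhibition above mean plus 3 SD of compounds lying within the high and low control bounds, cut at about 19% in these data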;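 also: 0% = median of test compound wells and 100% = no enzyme DMSO wells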
Target sequence (Q9NZ20 whole entry, looked up): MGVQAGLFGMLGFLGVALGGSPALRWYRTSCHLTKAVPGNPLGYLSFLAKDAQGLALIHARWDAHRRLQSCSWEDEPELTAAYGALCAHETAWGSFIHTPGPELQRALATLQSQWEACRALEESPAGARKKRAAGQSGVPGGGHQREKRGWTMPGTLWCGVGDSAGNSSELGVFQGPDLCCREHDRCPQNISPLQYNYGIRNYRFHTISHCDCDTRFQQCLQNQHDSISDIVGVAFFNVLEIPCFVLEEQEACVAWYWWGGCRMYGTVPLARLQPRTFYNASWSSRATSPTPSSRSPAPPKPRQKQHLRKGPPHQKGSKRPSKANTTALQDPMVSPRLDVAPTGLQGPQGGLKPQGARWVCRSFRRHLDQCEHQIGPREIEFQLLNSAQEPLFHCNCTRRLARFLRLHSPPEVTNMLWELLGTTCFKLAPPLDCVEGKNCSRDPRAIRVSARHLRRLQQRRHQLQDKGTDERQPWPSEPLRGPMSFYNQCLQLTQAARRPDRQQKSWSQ
ADAM17 inh – ADAM17 inhibitors, primary screen, biochemical, QFRET. inhibition, % at 6.95 µM. recombinant ADAM17, EDANS/DABCYL FRET peptide cleavage. 370,000 tested, 0.83% active;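 active = inhibition above the mean of compounds lying between control limits plus 3 SD, set per campaign, cut at about 8.5% in these data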;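 also: 0% = DMSO-only wells as the low control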
FAS-TE inh – FAS thioesterase domain inhibitors, primary screen, biochemical, fluorescence intensity, uHTS; Fatty acid synthase (Homo sapiens), P49327; recombinant FAS-TE, OMFH fluorogenic substrate, fluorescence endpoint; inhibition, % at 15 µM; 360,000 tested, 0.67% active; AID 602261, 2012;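 active = compounds whose normalised, plate-corrected inhibition of enzyme fluorescence in the single-dose primary screen is 50% or more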;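 also: 0% = DMSO with enzyme and 100% = substrate without enzyme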
ADAM10 inh – human ADAM10 inhibitors, primary screen, biochemical, QFRET, HTS | AID 720582, 2013 | recombinant ADAM10, EDANS/DABCYL FRET peptide cleavage, 3 h | 370,000 tested, 0.62% active | inhibition, % at 7 µM | Disintegrin and metalloproteinase domain-containing protein 10 (Homo sapiens), O14672;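 active = inhibition above a per-campaign cutoff equal to the mean of compounds falling between control-based bounds plus 3 SD, cut at about 20% in these data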;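 also: 0% = DMSO wells while the 100% control is not disclosed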
* = called active by the depositor; i = inactive; x = no result given.

SMILES | NR3A LBD binder | sPLA2-III inh | ADAM17 inh | FAS-TE inh | ADAM10 inh
CSc1nc2ccc(NC(=O)c3cc4ccccc4o3)cc2s1 | 19* | -4 | -2 | -8 | 1
Cc1cc(Oc2ccc(N)cn2)ccc1Cl | 14* | 9 | -4 | -11 | -2
Cc1ccc(-c2cc(-c3nnc(SCC(=O)N4CCOCC4)n3N)[nH]n2)cc1 | x | 0 | 0 | x | -1
CCCCOc1ccc(C(=O)Nn2cnnc2)cc1 | 14* | -5 | -4 | -5 | 3
CN(C)[C@H]1CCN(c2ccc3c(c2)O[C@H]2CCN(C2)S3(=O)=O)C1 | x | 12 | -7 | x | -16
Cc1cc(Br)cn2c(Cc3ccccc3C(F)(F)F)c(-c3ccc(F)cc3)nc12 | x | -17 | 3 | x | 5
O=C(CSc1nc(Nc2ccccc2)nc(N2CCOCC2)n1)Nc1ccc([N+](=O)[O-])cc1 | 15* | -2 | -4 | 43 | 5
O=C(Nc1cc([N+](=O)[O-])ccc1O)c1cccc(C(=O)Nc2cc([N+](=O)[O-])ccc2O)c1 | 25* | -6 | -3 | 10 | 1
CN(CCOC(=O)CSc1ccccc1)C1CN(Cc2cn(Cc3ccccc3F)nn2)S(=O)(=O)C1 (configuration not stated) | x | -7 | -2 | x | 2
S=C(NCCC(c1ccccc1)c1ccccc1)Nc1ccc(Cl)cc1 | 15* | -18 | 7 | 24 | 14
CCOC(=O)c1nn(-c2ccc(C)cc2)cc1O | 0 | -8 | -3 | -8 | -9
O=c1c2ccccc2[nH]c2ccc(F)cc12 | 11* | 2 | i | -1 | i
CS(=O)(=O)c1ccc(OCCCN2CCC(C(O)(c3ccccc3)c3ccccc3)CC2)cc1 | x | -18 | 0 | x | -4
COC1=C(OC)C(=O)C(CCCCCCCCCCO)=C(C)C1=O | x | 0 | -2 | -4 | -4
COc1ccc(CNC(=S)N/N=C/c2ccc(OC)c(OC)c2)cc1 | 0 | 1 | -2 | -4 | -3
Cc1ccc(S(=O)(=O)/C(C#N)=C/c2c(N3CC(C)OC(C)C3)nc3c(C)cccn3c2=O)cc1 (configuration not stated) | 1 | -5 | -1 | 56* | -7
Cc1c(N=Nc2c(-c3ccc([N+](=O)[O-])cc3)[nH]n(C(N)=S)c2=O)cccc1[N+](=O)[O-] | 25* | -3 | 1 | 37 | 1
CCSc1nnc(-c2ccco2)n1C | x | -5 | 2 | x | -2
COc1ccc(OC)c(S(=O)(=O)N2CCC(C(=O)N3CCN(C4CCCCC4)CC3)CC2)c1 | x | -9 | -2 | x | -5
COc1ccc(/C=C2\SC(=S)N(CCC(=O)Nc3cccc(O)c3)C2=O)cc1 | 35* | -4 | -2 | 4 | 6
COc1cc2c(cc1NC(=O)CSc1nnc(COc3ccccc3)n1Cc1ccco1)oc1ccccc12 | x | 0 | 6 | x | -7
Cc1ccc(C(=O)NC(=S)Nc2ccc(NC(=O)c3cccs3)cc2)cc1[N+](=O)[O-] | 31* | 3 | 2 | -3 | 3
CCOC(=O)c1c(NC(=S)NC)sc2c1CC(C)(C)SC2 | -31 | 2 | -81 | 7 | -253
COc1ccc(NC(=S)NC(NC(=O)c2cccc3ccccc23)C(Cl)(Cl)Cl)c([N+](=O)[O-])c1 (configuration not stated) | 12* | 4 | 8 | 21 | 13
CC(O)(c1ccc(F)c(F)c1)c1nc(-c2cccc(C(=O)O)c2)cs1 (configuration not stated) | x | -3 | -5 | 2 | -7
SMILES | NR3A LBD binder | sPLA2-III inh | ADAM17 inh | FAS-TE inh | ADAM10 inh
COC(=O)c1ccc(NC(C(=O)OC)C(C)C)c([N+](=O)[O-])c1 (configuration not stated) | 9 | -6 | 0 | 1 | -1
O=C1c2ccccc2NC(c2ccc(-c3ccc(C(F)(F)F)cc3)o2)N1O (configuration not stated) | 23* | -33 | -3 | 3 | -19
N#C/C(=C\c1cccs1)c1nc2ccccc2[nH]1 | 22* | -6 | -18 | -18 | -49
CCCCC(CC)Cn1c(N)c(C#N)c2nc3ccccc3nc21 (configuration not stated) | 11* | 1 | -47 | -21 | -155
COCCCNC(=O)C[C@H]1C[C@@]2(C(=O)OC)C(=C[C@H](C3CCCC3)O[C@@H]2C)N(CCc2ccc(OC)c(OC)c2)C1=O | x | -2 | 1 | x | 4
CSc1nc(-c2ccc(Cl)cc2)nc(N)c1C#N | 2 | 4 | -1 | -6 | 10
Cc1ccc(C2CCC3(CCC(=O)N3CCOC(=O)Nc3ccc(F)cc3)CC2)cc1 (configuration not stated) | x | 12 | -2 | x | 2
c1ccc(Cn2ccc3ccc(-c4ccc5ccn(Cc6cccc(Oc7ccccc7)c6)c5c4)cc32)cc1 | x | 19 | -16 | x | -26
COc1cccc(Cn2cc(COC(=O)NCCc3ccccc3)nn2)c1 | x | -2 | 2 | x | -2
CCCCOC(=O)c1c(C)oc2ccc(NS(=O)(=O)c3ccc4c5c(cccc35)C(=O)N4)cc12 | 15* | -56 | 0 | 49 | -3
CN1C2=NC(c3ccccc3)CC(=O)N2/C(=C\c2ccccc2)C1c1ccccc1C(F)(F)F (configuration not stated) | x | -4 | -1 | x | 2
O=C(/C=C/c1ccccc1)NC(NC(=S)Nc1ccc(Cl)cc1)C(Cl)(Cl)Cl (configuration not stated) | 25* | -7 | -1 | 8 | -2
O=c1cc(N2CCN(c3cccc(C(F)(F)F)c3)CC2)[nH]c(=O)n1-c1ccccc1 | x | 6 | 0 | x | 9
O=C(Nc1ccc(S(=O)(=O)N2CCOCC2)cc1)c1cc(-c2ccccc2O)n[nH]1 | 27* | -50 | 7 | 3 | 15
CCn1c(C)c(C(C)=O)c(N2CCN(c3ccccc3)CC2)nc1=S | -1 | -24 | 2 | -9 | 9
C[C@H](O)[C@@H]1C(=O)N2CCc3c([nH]c4ccccc34)[C@@H]2C[C@@H]1N(C)C(=O)Nc1ccc(Br)cc1 | x | -13 | -191 | x | i
CCCCCCCCN1C(=O)N2Cc3cc(F)ccc3C2CS1(=O)=O (configuration not stated) | x | 7 | 1 | x | 7
COC(=O)[C@]12C[C@H](CC(=O)NCCc3ccccc3OC)C(=O)N(Cc3ccccc3)C1=C[C@H](COCc1ccccc1)O[C@@H]2C | x | -18 | 2 | x | 7
Cc1cc(Nc2ccccc2)nn1C(=O)c1ccc([N+](=O)[O-])cc1 | 40* | 4 | -4 | 21 | 9
CCOc1ccc(/C=N/NC(=O)c2[nH]c3ccc(C)cc3c2C)cc1 | 26* | -11 | 1 | 14 | 1
Oc1c(/C=C/C=C/C=Nc2ccccc2)sc(=S)n1Cc1ccccc1 | 10* | -1 | -1 | 21 | 6
N#CCC[C@H]1CC[C@]2(CCCN(Cc3cccc4ccccc34)C2)O1 | x | -2 | 0 | x | 1
O=C(Nc1ccc(-c2csc(Nc3cccc(C(F)(F)F)c3)n2)cc1)c1cc([N+](=O)[O-])cc(C(F)(F)F)c1 | 21* | 7 | 1 | 27 | 14
O=[N+]([O-])c1cccc(/C=N/Nc2cc(Cl)nc(-c3ccccc3)n2)c1 | 28* | 0 | -1 | 30 | 0
